# Entries with a potency or affinity are not part of this list. Activity calls are given as the source filed them.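 How the source made its calls: active means cell killing with fitted half-maximal concentration at most twice the top valid dose; inconclusive means flat partial loss of 30 to 70%, or poor fit; inactive means the rest.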
# Assay: cytotoxicity in HEK293 cells, dose response, cytotoxicity control, cell-based, cherry-picked samples (AID 1053185)
# Conditions: HEK293T viability, ATP luminescence, 72 h; series mostly up to 26 µM; activity change, negative = cytotoxicity: at the top concentration
row,Structure (SMILES),"activity change, negative = cytotoxicity"
1,C/C=C/c1ccc([C@H]2[C@@H](CO)N3C(=O)CN(Cc4ccc(F)cc4)C[C@@H]23)cc1,-5.85% (inactive)
2,COc1cc(CN2C[C@@H]3N[C@H](C2)C3c2ccc(-c3ccc(C#N)cc3)cc2)cc(OC)c1 (some centres undefined),-1.68% (inactive)
3,COc1ccc2c3c(n(C)c2c1)[C@@H](CO)N(CC1CC1)CC31CN(C(=O)c2ccc3c(c2)OCO3)C1,-7.78% (inactive)
4,CNC[C@@H]1Oc2cc(C#Cc3ccccc3OC)ccc2S(=O)(=O)N([C@H](C)CO)C[C@H]1C,-0.997% (inactive)
5,COc1cccc(-c2cccc(-c3nc(C(=O)Nc4ccc(-c5ccccc5)cc4)cc4c3[C@@H](CCO)N(S(=O)C(C)(C)C)C4)c2)c1 (some centres undefined),-5.79% (inactive)
6,O=S(=O)(c1ccc(F)cc1)N1C[C@@H]2N[C@H](C1)C2c1ccc(/C=C/c2ccccc2)cc1 (some centres undefined),-2.66% (inactive)
7,CO[C@@H](CN(C)Cc1cc(F)ccc1F)[C@@H](C)CN(C(=O)Nc1ccc(C(F)(F)F)cc1)[C@H](C)CO,-11.8% (inactive)
8,C[C@@H]1CN([C@@H](C)CO)C(=O)Cc2cc(NC(=O)C3CCCCC3)ccc2O[C@@H]1CN(C)Cc1ccc(Cl)c(Cl)c1,-9.84% (inactive)
9,CN(C)C(=O)c1cccc(-c2ccc(C3[C@@H]4CN(Cc5ccccc5F)C[C@H]3N4)cc2)c1 (some centres undefined),-7.48% [at 23.5 µM] (inactive)

# Reference: PubChem BioAssay AID1053185 (Broad Institute, 2014)
